Calb FLC: C. albicans growth inhibition with fluconazole, primary screen, CaCi-2 strain, Alamar Blue fluorescence; C. albicans CaCi-2 (fluconazole-resistant clinical isolate) + fluconazole, 48 h; growth inhibition, % (concentration not given with the values); 0.57% of 300,000 active; AID 1979, 2009;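 active means growth inhibition above about 58% in most replicates, limit read from the data, passing the limit was not always enough; inconclusive means exactly half the replicates above a set limit; inactive means most replicates below a set limit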;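 further: all wells also contain fluconazole at 8 µg/ml as a sub-toxic cotreatment; 0% = median of DMSO wells and 100% = median of geldanamycin control wells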
Mdm2 MdmX PPI: inhibitors of human Mdm2-MdmX association, primary screen, cell-based, luminescence, split luciferase, SaOS-2, uHTS | Protein Mdm4 (Homo sapiens) + E3 ubiquitin-protein ligase Mdm2 (Homo sapiens), … | SaOS-2 split-luciferase Mdm2/MdmX complementation | inhibition, % at 8 µM | 3% of 330,000 active | AID 485346, 2010;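 active means inhibition of at least 50% at 8 µM in the primary screen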
Beta cell apopt: inhibitors of cytokine-induced beta cell apoptosis, primary screen, luminescence; INS-1E cytokine-induced death, ATP luminescence, 48 h; percent of positive-control rescue, neutral wells zero; protection from apoptosis, % (concentration not given with the values); 0.8% of 300,000 active; AID 435005, 2010;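 active means Every replicate reaches about 75%, or at least half do and their mean reaches it too, limit read from the data; inconclusive means At least half of replicates reach the limit but their mean does not; inactive means Under half of replicates reach the limit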;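 further: 0% = cytokine-treated negative control wells and 100% = positive control rescue; higher means more ATP so stronger rescue from cytokine killing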
MPTP inh: mitochondrial permeability transition pore inhibitors, primary screen, biochemical, isolated mouse mitochondria, absorbance; Ca2+ swelling absorbance, 30 min; inhibition, % at 10 µM; 1.4% of 360,000 active;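 active means inhibition of 50% or more, scaled per plate between neutral and stimulator controls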;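 further: 0% = DMSO wells given calcium and 100% = 1 mM EGTA wells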
SKKanGAS inh: S. pyogenes SKKanGAS growth inhibitors in kanamycin, primary screen, streptokinase expression inhibitor project, SKKanGAS strain, BacTiter-Glo luminescence. 6 h. inhibition, % at 7.5 µM. 1.3% of 300,000 active. AID 1662, 2009;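 active means mean replicate score, as percent of positive control median, at least 50; inconclusive means mean below 50 but one replicate at or above 50; inactive means mean and every replicate below 50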;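 further: strain carries kanamycin resistance gene driven by streptokinase promoter and grows in 40 µg/ml kanamycin; loss of luminescence reflects streptokinase promoter inhibition or plain growth inhibition; 0% = median of DMSO wells and 100% = positive control at its reference dose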
CSC inhib: cancer stem cell viability inhibitors, primary screen, luminescence. inhibition, % at 7.5 µM. cancer stem cell-like cells viability. 1.1% of 300,000 active; in the data active means inhibition above about 75%; inconclusive means no clear call, values can overlap the other calls; tested in HMLE shEcad cells
Mdm2-MdmX conf: Mdm2-MdmX complex disruptors, retested hits, confirmation, luminescence, single concentration. Mdm2-MdmX binding, luminescent assay. AID 489028, 2010. 55% of 10,000 active. inhibition, % at 8 µM. shares compounds with Mdm2 MdmX PPI; in the data active means inhibition above about 40%
FLuc counter: full-length luciferase signal inhibition, confirmation, counter-screen for Mdm2/MdmX interaction inhibitor project, cell-based, single concentration, SaOS-2 | SaOS-2 full-length luciferase counterscreen, luminescence | shares compounds with Mdm2 MdmX PPI | 77% of 6,200 active | inhibition, % at 8 µM;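 active means mean inhibition at 8 µM reaching about 37%, which flags the compound as non-specific, limit read from the data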;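 further: p53-null SaOS-2 cells with luciferase driven by a doxycycline-inducible promoter; compound on cells about two nights before reading with doxycycline added after day one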
* marks the source's active call; other numbers are inactive results; ? = inconclusive; . = no result shown. This is a sample that favours compounds with a hit; in the whole collection about 5.4% have one here.

SMILES | Calb FLC | Mdm2 MdmX PPI | Beta cell apopt | MPTP inh | SKKanGAS inh | CSC inhib | Mdm2-MdmX conf | FLuc counter
CCN1C(=O)c2cccc3c(NC(=O)c4ccc(S(=O)(=O)N5CCOCC5)cc4)ccc1c23 | -0.7 | 51.2* | -1.5 | -1.3 | 2.8 | -1.1 | 49.0* | 93.5*
Cc1ccc(N=c2sc(C)c(C)n2C)cc1 | -0.1 | -48.6 | -4.4 | -1.1 | 1.8 | -4.1 | . | .
CCOc1cc(C2C(C#N)=C(N)OC(C)=C2C(C)=O)c(Br)c(Br)c1OC(C)C (stereo unspecified) | 4.8 | 64.4* | 4.9 | 7.9 | 2.5 | 40.7 | 47.0* | 48.8*
CCc1c(C)nc(N2CCN(Cc3ccc4c(c3)OCO4)CC2)[nH]c1=O | -1.8 | 28.8 | -0.1 | -0.2 | 2.4 | -7.5 | . | .
Cc1cc(C(=O)COC(=O)c2ccccc2Br)c(C)n1CC1CCCO1 (stereo unspecified) | -2.6 | 90.9* | 9.2 | 1.4 | -3.3 | -16.6 | 93.2* | 38.6*
O=S(=O)(c1ccc(NC(=S)N/N=C/c2c3ccccc3cc3ccccc23)cc1)N1CCOCC1 | . | 58.2* | -0.6 | 3.6 | . | 6.7 | 8.8 | .
CCn1c(=O)c2c(nc(SCC(=O)N3CCC(C)CC3)n2C)n(C)c1=O | -5.2 | -5.5 | 0.3 | -2.1 | 0.1 | -16.1 | . | .
Cn1c(=O)c(C(=O)CCl)c(N)n(Cc2ccccc2)c1=O | 3.6 | 58.0* | 1.5 | -0.7 | 0.4 | 20.3 | 46.2* | 85.6*
COC(=O)CSc1nccc(-c2ccc(F)cc2)c1C#N | 8.4 | 2.6 | 2.6 | -2.8 | 2.8 | 0.2 | . | .
CC(C)c1nnc(NC(=O)CC(=O)Nc2ccccc2C(=O)O)s1 | -10.9 | 67.0* | 0.1 | -1.5 | 5.4 | -7.1 | 47.1* | 73.6*
Fc1ccc(-c2nnc3n2CCCCC3)cc1 | 18.9 | 8.5 | -2.9 | -1.1 | -1.9 | -10.4 | . | .
COc1ccc(NS(=O)(=O)c2cc(N)ccc2N2CCCC2)cc1 | . | 20.5 | 0.0 | 0.7 | . | 15.4 | . | .
O=c1cc(CN2CCN(c3ccccc3)CC2)c2cc(O)c(-c3ccccc3)cc2o1 | -28.5 | 72.6* | 17.5 | 1.8 | 15.7 | -2.5 | 9.8 | .
Cc1ccc2oc(C(Cl)(Cl)Cl)cc(=O)c2c1 | 35.5 | 74.2* | 11.7 | -1.0 | 1.2 | 33.3 | 53.1* | 60.3*
COc1ccc(NC(=O)c2ccc3c(c2)n(C)c(=O)n3C)cc1 | -0.1 | 52.0* | . | -2.9 | -6.1 | -6.2 | 8.7 | .
O=C(CN1CCN(Cc2ccccc2)CC1)Nc1ccc([N+](=O)[O-])cc1C(=O)Nc1ccccc1F | 23.5 | 53.9* | 1.1 | 0.8 | 4.7 | 9.9 | 30.4 | .
O=C(N/N=C/c1ccco1)c1cc2ccccc2o1 | . | 9.1 | 1.6 | -0.7 | -4.0 | -2.6 | . | .
CCOc1ccccc1NS(=O)(=O)c1cc2c3c(c1)CC(=O)N3CCC2 | 0.2 | -16.8 | -4.1 | 0.2 | 0.0 | -27.3 | . | .
CCCN(CC1CC1)c1nc(N)c(C#N)c(CC#N)c1C#N | -2.4 | 6.9 | -7.5 | 2.0 | -0.3 | 5.8 | . | .
CCN(CCCNC(=O)COc1cc(=O)n(CC)c2ccccc12)Cc1ccccc1 | -2.5 | 59.2* | -11.0 | 2.6 | 8.6 | -5.6 | 46.4* | 93.0*
COc1ccc(CCNc2cc(N3CCN(C(=O)c4ccccc4F)CC3)ccc2[N+](=O)[O-])cc1OC | -1.8 | 53.0* | 103.7* | 40.5 | 20.3 | 23.0 | 35.2 | 78.9*
Cc1ccc(-n2cc(CN3CCC(CO)(Cc4cccc(C(F)(F)F)c4)CC3)cn2)cc1 | 7.3 | 83.6* | 11.2 | -4.5 | -0.1 | 61.0 | 48.1* | 69.2*
CC(=O)OCCN(C)c1cc(SC(C)C)c2nonc2c1[N+](=O)[O-] | -1.9 | 15.0 | -2.9 | 1.1 | 20.6 | -15.6 | . | .
CCN1C(=O)/C(=C2/Sc3ccc(OC)cc3N2C)SC1=Nc1cccc(O)c1 | 10.8 | 96.9* | 18.3 | 2.2 | 10.0 | 37.6 | 31.6 | .
Cc1ccc(C)c(NC(=S)NCc2ccc3[nH]c4c(c3c2)CCCC4)c1 | -10.7 | 63.6* | 41.6 | 0.8 | 11.0 | . | 13.3 | .
SMILES | Calb FLC | Mdm2 MdmX PPI | Beta cell apopt | MPTP inh | SKKanGAS inh | CSC inhib | Mdm2-MdmX conf | FLuc counter
Cc1ccccc1C(N)c1ccncc1 (stereo unspecified) | 0.2 | 7.3 | 0.1 | 0.1 | 5.1 | -6.4 | . | .
COc1ccc(Nc2nnc(SCC(=O)NC(=O)Nc3ccc4c(c3)OCCO4)s2)cc1 | -7.2 | 62.4* | -2.4 | 3.9 | -1.6 | 18.5 | -4.2 | .
CCCC(=O)Nc1nnc(-c2ccc(Cl)s2)o1 | -4.8 | 26.2 | . | 0.1 | -5.4 | -0.6 | . | .
CCOC(=O)c1c(-c2ccccc2)oc2ccc(OCC(O)CNCCN(C)C)cc12 (stereo unspecified) | -23.7 | 95.0* | 19.3 | -2.8 | 0.1 | 54.6 | 47.6* | 35.1
CC1=CC(c2ccccc2)n2nnnc2N1 (stereo unspecified) | -5.6 | 2.0 | -13.2 | 2.2 | -2.1 | -9.2 | . | .
CCOc1ccc(-n2c(N)c(-c3nc4ccccc4n3C)c3nc4ccccc4nc32)cc1 | 2.4 | 62.8* | 5.0 | 2.2 | 48.8 | -5.5 | 58.6* | 65.5*
CC(=O)N(C(C)=O)c1ncc2c([nH]c3ccccc32)c1C#N | -11.3 | 81.8* | -17.1 | -1.2 | -7.0 | 1.2 | 85.8* | 33.1
CCOc1ccccc1CNC(=O)Cn1nc(C)c2c(C)n(-c3ccc(C)cc3)nc2c1=O | 59.6 | 15.7 | 17.1 | 2.3 | -1.8 | -0.8 | . | .
Cc1ccc(-c2csc(SCC(=O)c3c(N)n(C4CC4)c(=O)[nH]c3=O)n2)cc1 | . | 32.7 | . | -0.4 | . | . | . | .
CN(C)/C=N/c1nccc(-c2cccs2)n1 | 2.1 | -12.7 | -5.8 | -0.5 | -0.5 | -2.0 | . | .
O=C(c1c(O)c2ccccc2oc1=O)C1CCCCC1 | ? | 19.3 | 2.7 | 3.2 | 14.6 | -3.2 | . | .
CCOC(=O)Oc1c(OC)cc(C(=O)O[C@@H]2C[C@@H]3CN4CCc5c([nH]c6cc(OC)ccc56)[C@H]4C[C@@H]3[C@H](C(=O)OC)[C@H]2OC)cc1OC | . | 87.7* | 6.2 | 1.1 | . | 15.2 | 57.5* | 49.0*
N#C/C(=C\c1ccc([N+](=O)[O-])cc1)c1nc(C2CC2)cs1 | 11.5 | -42.1 | -7.3 | 11.4 | -1.8 | 6.0 | . | .
O=C(NCCCN1CCOCC1)/C(=C/c1cccs1)NC(=O)c1ccccc1 | -0.7 | 19.8 | 0.5 | -1.4 | -1.6 | 3.1 | . | .
COc1ccc2cc(N=Cc3nc(-c4ccc(C)cc4)oc3O)cnc2c1 | 15.9 | 41.9 | -1.8 | -0.1 | 9.0 | 4.1 | . | .
Cc1cccc2cc3c(NC(=O)c4ccccn4)nn(C)c3nc12 | 2.1 | 8.1 | 1.4 | -2.3 | -7.3 | -13.6 | . | .
O=C(ONC1=NCCCCC1)c1c(F)cccc1F | -5.9 | 65.0* | -4.6 | 0.1 | -5.9 | 7.1 | 26.8 | .
O=C(CCl)Nc1cccc(S(=O)(=O)N2CCCCCC2)c1 | -48.3 | 98.2* | -9.0 | 1.9 | 6.9 | 18.5 | 43.6* | 24.0

From PubChem
